The list is not random: actives were taken first. Their share in the collection is about 14%.
Pf growth 96h = P. falciparum growth inhibition at 96 hours; P. falciparum luciferase reporter growth, 96 h; 6.9% of 320,000 active; Potency, µM (doses to about 28.7 µM), for inactives: at the highest dose activity change, negative = inhibition, actives largely listed as inhibitors; also: potency is read from the fitted curve at half-maximal effect
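Erythrocytes infected with luciferase-expressing P. falciparum were dispensed at 2% hematocrit and 0.05% parasitemia (final), then incubated with compounds 96 hours at 37 C in 5% CO2. Luminescence after detection reagent addition reported growth.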
Marburg entry inh = blocks Marburg virus binding to or entry into cells | Potency, µM (highest dose often 37.8 µM), for the others: at the top dose activity change, negative = inhibition, actives largely listed as inhibitors | 1.8% of 300,000 active | AID 540276 | Marburg virus pseudotyped entry inhibition, cell reporter; calls by dose curve; tested in HEK293 cells; also: potency is read from the fitted curve at half-maximal effect
HCV inh = blocks hepatitis C virus; Potency, µM (titrated, usually from 41.8 µM), inactives show at the highest dose activity change, negative = inhibition, most hits filed as inhibitors; Huh7.5.1 HCVcc-Cre infection, luciferase reporter, 44 h; 3.4% of 340,000 active; also: potency is read from the fitted curve at half-maximal effect
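Cells (1,000/well) were plated 4 h before compound, then infected with HCVcc-Cre virus (~0.5 moi). After 44 h further culture, infection was read as luciferase luminescence following a 15 min substrate incubation at room temperature.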
LASV entry inh = Lassa virus entry inhibition. 1.2% of 300,000 active. AID 540256. Lassa virus pseudotype entry inhibition, cell reporter. Potency, µM (titrated, usually from 37.9 µM), inactives show at the highest dose activity change, negative = inhibition, hits mostly inhibitors; calls by dose curve; tested in HEK293 cells; also: potency is read from the fitted curve at half-maximal effect; nearly all actives have a fitted effect of over 50% in size
Pf growth 48h = inhibits P. falciparum growth in the first generation, 48 h; P. falciparum luciferase growth in erythrocytes, 48 h; Potency, µM (series often up to 28.7 µM), for inactives: at the top dose activity change, negative = inhibition, hits mostly inhibitors; 5.9% of 310,000 active; AID 504832; also: potency is read from the fitted curve at half-maximal effect
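Parasite viability was followed by luminescence of a genomically integrated firefly luciferase. Cultures held 0.1% parasitemia at 2% hematocrit (final), incubated under 5% CO2 at 37 C.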
HCMV inh = human cytomegalovirus inhibition. activity change, negative = inhibition, % at 57.5 µM. HFF cells, HCMV-luciferase reporter, 72 h; stronger effect = lower value. 4.5% of 410,000 active; in the data active = activity change below about -60%; inconclusive = no clear call, values can overlap the other calls; inactive = above about -39%
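Screen run at 2 compound doses on HFFs infected with reporter HCMV, MOI 1 PFU/cell. Luciferase activity from cell lysates at 72 h post infection gave inhibition relative to buffer-only and Salinomycin wells.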
Active calls of the source: *; u = inconclusive; x = not tested or not shown; ! = a repeat was not active; [ ] = remark or other dose. Unless noted, calls follow the shape of the dose curve; as a rule, active = well fitted inhibition curve with a large enough effect; inconclusive = small, poorly fitted or top-dose-only effect, or another doubt; inactive = no such curve, though single readings can be large or run the other way. % is scaled to controls: 0 for no effect and ±100 for the full control effect.

SMILES	Pf growth 96h	Marburg entry inh	HCV inh	LASV entry inh	Pf growth 48h	HCMV inh
CC1Cc2ccccc2N1CC(=O)Nc1ccc(S(=O)(=O)N(C)C)cc1 (stereo not drawn)	u	x	15%	x	u	6
CCCOc1ccc(C(=O)NCC(c2ccc(OC)cc2)N2CCCCC2)cc1 (stereo not drawn)	x	u	x	-30%[46.1 µM]	x	-1
Cc1ccc(S(=O)(=O)NC(C)C(=O)Nc2ccc3c(c2)OCO3)cc1 (stereo not drawn)	27%	u	5%	-2%[46.1 µM]	u	-4
CCCCc1nn2c(=O)cc(COC(=O)c3ccc(NC(=O)c4cccc(OC)c4)cc3)nc2s1	x	x	x	5%[46.1 µM]	x	10
Cc1ccc(-c2nnc(NCc3nc4ccccc4[nH]3)c3ccccc23)cc1S(=O)(=O)N(C)C	u	u	u	18µM*	13µM*	-32
CCOc1ccccc1N(C(=O)c1ccco1)C(C(=O)NC1CCCC1)c1cccs1 (stereo not drawn)	u	u	-15%	-12%[46.1 µM]	0%	-63*
O=S(=O)(N(Cc1ccccc1)[C@H](CO)Cc1ccccc1)N(Cc1ccccc1)[C@H](CO)Cc1ccccc1	x	x	5%	x	x	11
CSc1ccc(CCNC(=O)c2cccc3c2C(=O)N(C2CCCCC2)C3)cc1	10µM*	x	11µM*	x	u	x
CCCCCCCC[n+]1cccc2c3ccccc3ccc21	32%	x	1.4µM*	x	1.2µM*	-97*
Cc1cccc(NCc2cc(Cl)cc(Cl)c2O)n1	-1%	-2%	u	16%	10µM*	-4
CC1(C)Cc2c(cnn2-c2ccc(F)cc2)C(NC(=O)c2ccoc2)C1 (stereo not drawn)	u	u	-12%	u	-16%	-9
COc1ccc(C(=O)Nc2sc3c(c2C(=O)O)CC(C)(C)OC3)cc1	16%	4.5µM*	-15%	u	22%	0
CCc1c(C)nc(SCC(N)=O)c(C#N)c1C	-30%	8%	-14%	8%	x	-64*
COc1cc(-c2nc3ccccn3c2NCc2ccccc2)ccc1SC1CCCCC1	u	x	u	x	5.2µM*	x
Cc1cc(C(=O)CSc2nncs2)c(C)n1Cc1ccco1	219%	6.3µM*	u	4.5µM*	0%	22
CCOc1ccc(OCC)c(NC(=O)CSc2nc3c(c(=O)n(C)c(=O)n3C)n2C)c1	x	-1%	x	x	8%	x
Cc1ccc(C)c(N2N=C(C(=O)Nc3cccnc3)CCC2=O)c1	-11%	x	6%	x	12%	18
Cc1ccc2ncc(C(=O)NCCc3ccc(S(N)(=O)=O)cc3)c(=O)n2c1	x	6%[46.1 µM]	x	x	x	60
COCCn1c(CN2CCN(C(c3ccccc3)c3ccccc3)CC2)nc2c1c(=O)n(C)c(=O)n2C	28%	24%[46.1 µM]	u	u	2.6µM*	-7
CCc1ccccc1NC(=O)Nc1ccc2snnc2c1	x	9%[46.1 µM]	x	u	x	-70*
O=C(O)C1SCCN1S(=O)(=O)c1ccc(N=NN2CCOCC2)cc1 (stereo not drawn)	1.9µM*	-5%[14.2 µM]	7%	16%	21%	8
COC(=O)c1ccc(C2CC(=O)Nc3c2c(C)nn3-c2nc(C)cc(C)n2)cc1 (stereo not drawn)	x	19%[46.1 µM]	x	-7%[46.1 µM]	x	-6
COc1ccc(CCNc2nc3ccccc3c3nc(-c4cccc(C)c4)nn23)cc1OC	x	14%[46.1 µM]	x	x	x	175
COc1ccccc1OCCn1c(C)c(C=O)c2ccccc21	u	x	0%	x	u	-12
CCN(C)C(=O)C1=COC2=NC(=O)N(Cc3ccccc3C(F)(F)F)CCN12	x	x	x	x	x	-2
SMILES	Pf growth 96h	Marburg entry inh	HCV inh	LASV entry inh	Pf growth 48h	HCMV inh
Cc1[nH]nc(C(F)(F)F)c1N=NN1CCOCC1	x	u	16µM*	u	x	-11
Clc1ccc(-c2cn3nc4c(nc3n2)CCCC4)cc1	x	u	0%	0.71µM*	138%	u
O=C(NCCc1ccccc1)c1cccc2c(-c3cccnc3)coc12	x	x	x	x	x	-2
CCCn1c(Sc2nnnn2-c2ccccc2)n[nH]c1=O	0%	-12%	1%	-6%	32%	-106*
Cc1ccc(Cn2cc(C=O)c3ccccc32)cc1	8%	1.4µM*	-11%	u	-8%	-29
C[C@@H]1CN(S(=O)C(C)(C)C)[C@@H](CCO)/C1=C\c1ccccc1 (stereo partly drawn)	x	x	2%	x	x	-3
O=C(N/N=C/c1cccnc1)c1cccc(Cl)c1	26%	1%[46.1 µM]	3%	23%[46.1 µM]	28%	14
Cc1cccc(Cn2nnc3c(=O)[nH]c(C4CCCN(C(=O)c5ccccc5Cl)C4)nc32)c1 (stereo not drawn)	x	u	x	-27%[46.1 µM]	x	-11
Cc1cc(NC(=O)/C(C#N)=C\c2ccc(-c3ccc(SC(F)F)cc3)o2)n(-c2ccccc2)n1	x	3%[46.1 µM]	-12%	-20%[46.1 µM]	x	-9
N=c1c2c(-c3ccccc3)c(-c3ccccc3)n(Cc3ccco3)c2ncn1Cc1ccco1	u	u	16µM*	u	3.7µM*	-13
COc1ccc(CCNC(=O)Cc2cccs2)cc1	70%	24%	23%	u	-17%	-27
COc1ccc(/C=C/C(=O)Nc2ccc(C)c(S(=O)(=O)N3CCOCC3)c2)cc1	x	x	2.8µM*	x	x	-95*
O=C(c1ccc(Cn2c(=S)[nH]c3cc4c(cc3c2=O)OCO4)cc1)N1CCN(c2ncccn2)CC1	u	x	x	x	12µM*	x
CCn1nc(C(=O)Nc2ccc(Cl)c(S(=O)(=O)N3CCOCC3)c2)c2ccccc2c1=O	u	-17%[46.1 µM]	11µM*	u	10µM*	-10
CCn1c(COc2ccccc2)nnc1SCC(=O)C(C)(C)C	9.3µM*	u	6%	-4%	12µM*	1
CC(OC(=O)C1CC(=O)N(Cc2ccccc2)C1)C(=O)Nc1cccc(C#N)c1 (stereo not drawn)	6.6µM*	16%	24%	2%	0%	45
CC(C)c1ccc(OCC(=O)Nc2c(C(=O)c3ccc(F)cc3)oc3ccccc23)cc1	x	17%[46.1 µM]	x	4%[46.1 µM]	x	-9
Cc1ccccc1-n1c(SCc2ccccn2)nc2n[nH]c(C)c2c1=N	-1%	u	11µM*	u	u	-13
